Results filed as inconclusive are left out. Calls of active or inactive are those of the source. Unless noted, calls come from the whole dose curve; as a rule, active = well fitted curve in the direction sought with a large enough effect; inconclusive = small, poorly fitted or top-dose-only effect, or another doubt; inactive = no such curve, though single readings can be large; an effect the other way counts as inactive or inconclusive.
Legend:
[1] = Viability counterscreen for antagonist of constitutive androstane receptor (CAR) against the NCATS DSHEA and TCM libraries (AID 1794837);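 note: compound exposure lasted 24 h before viability reading; 0% is about no effect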
Method in brief: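 Cell viability, CellTiter-Fluor, Ex/Em 405/540 nm, 1 h at 37C. HepG2-CYP2B6-hCAR, 2,500 cells/well; cpds + CITCO 48 uM final (antagonist mode), 24 h, 37C/5% CO2.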

[2] = target: Nuclear receptor subfamily 1 group I member 3 (Homo sapiens) (UniProt Q14994); assay: Primary qHTS for agonist of constitutive androstane receptor (CAR) against the NCATS DSHEA and TCM libraries (AID 1794839);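 note: HepG2 cells expressing human CAR with a CYP2B6 reporter plus PK11195 antagonist; 0% is about no effect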
Nuclear receptor subfamily 1 group I member 3 (Homo sapiens), sequence (Q14994 whole entry, looked up): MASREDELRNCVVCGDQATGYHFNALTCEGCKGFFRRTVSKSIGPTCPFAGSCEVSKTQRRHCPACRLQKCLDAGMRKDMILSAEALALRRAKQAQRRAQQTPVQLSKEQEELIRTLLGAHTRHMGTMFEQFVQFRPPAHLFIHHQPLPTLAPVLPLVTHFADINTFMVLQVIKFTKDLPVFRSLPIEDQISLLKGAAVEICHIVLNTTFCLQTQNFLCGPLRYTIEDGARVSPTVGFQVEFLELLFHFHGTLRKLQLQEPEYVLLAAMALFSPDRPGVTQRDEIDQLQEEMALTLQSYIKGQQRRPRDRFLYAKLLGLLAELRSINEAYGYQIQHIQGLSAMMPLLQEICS
Method in brief: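 Luminescence from ONE-Glo luciferase was the agonist read-out in HepG2-CYP2B6-hCAR cells exposed 24 h to test substances. Wells also held the CAR antagonist PK11195 at 0.75 µM final. Viability was by CellTiter-Fluor fluorescence.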

[3] = HepG2 viability counterscreen (readout 2: ATP content) against the NCATS DSHEA and TCM libraries (AID 1794840); note: 0% is about no effect
Method in brief: (§1)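 1,000 HepG2 cells/well, 4 h attach; compounds ~24 h, 37C/5% CO2. Readout 1: GF-AFC 25 uM final, 30 min, fluorescence 380/510 nm. Readout 2: CellTiter-Glo, 30 min RT, luminescence.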

[4] = HepG2 viability counterscreen (readout 1: protease activity) against the NCATS DSHEA and TCM libraries (AID 1794841);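 note: cells exposed to compounds for about 24 h before the protease read; 0% is about no effect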
Method in brief: as §1

[5] = target: Cytochrome P450 3A4 (Homo sapiens) (UniProt P08684); assay: qHTS for inhibitors of CYP3A4 against the NCATS DSHEA and TCM libraries (AID 1919971);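 note: % is set by controls: 0 for no effect and ±100 for the full control effect; inhibition lowers luminescence from luciferin made by CYP3A4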
Cytochrome P450 3A4 (Homo sapiens), sequence (P08684 whole entry, looked up): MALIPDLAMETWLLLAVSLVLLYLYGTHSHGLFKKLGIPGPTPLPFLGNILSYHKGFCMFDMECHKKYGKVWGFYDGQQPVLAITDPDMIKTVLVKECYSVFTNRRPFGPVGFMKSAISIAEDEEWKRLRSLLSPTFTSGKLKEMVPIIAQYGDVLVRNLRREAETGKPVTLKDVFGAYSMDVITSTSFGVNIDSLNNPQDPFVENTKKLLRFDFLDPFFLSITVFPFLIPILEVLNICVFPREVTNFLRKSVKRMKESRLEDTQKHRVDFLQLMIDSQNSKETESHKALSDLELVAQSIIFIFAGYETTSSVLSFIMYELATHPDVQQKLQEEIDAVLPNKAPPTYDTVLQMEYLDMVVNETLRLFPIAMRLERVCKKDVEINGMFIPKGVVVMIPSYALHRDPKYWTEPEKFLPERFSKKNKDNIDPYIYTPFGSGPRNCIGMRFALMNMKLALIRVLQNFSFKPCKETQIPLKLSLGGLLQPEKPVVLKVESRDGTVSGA
Method in brief: (§2)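 Luminescent P450-Glo format: compounds preincubated 15 min with enzyme and luciferin substrate, reaction run 30-45 min after NADPH regeneration solution. Intraplate controls: ketoconazole for CYP3A4 and CYP2C19, sulfaphenazole for CYP2C9.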

[6] = target: Cytochrome P450 2D6 (Homo sapiens) (UniProt P10635); assay: qHTS for inhibitors of CYP2D6 against the NCATS DSHEA and TCM libraries (AID 1919972); note: % is set by controls: 0 for no effect and ±100 for the full control effect
Cytochrome P450 2D6 (Homo sapiens), sequence (P10635 whole entry, looked up): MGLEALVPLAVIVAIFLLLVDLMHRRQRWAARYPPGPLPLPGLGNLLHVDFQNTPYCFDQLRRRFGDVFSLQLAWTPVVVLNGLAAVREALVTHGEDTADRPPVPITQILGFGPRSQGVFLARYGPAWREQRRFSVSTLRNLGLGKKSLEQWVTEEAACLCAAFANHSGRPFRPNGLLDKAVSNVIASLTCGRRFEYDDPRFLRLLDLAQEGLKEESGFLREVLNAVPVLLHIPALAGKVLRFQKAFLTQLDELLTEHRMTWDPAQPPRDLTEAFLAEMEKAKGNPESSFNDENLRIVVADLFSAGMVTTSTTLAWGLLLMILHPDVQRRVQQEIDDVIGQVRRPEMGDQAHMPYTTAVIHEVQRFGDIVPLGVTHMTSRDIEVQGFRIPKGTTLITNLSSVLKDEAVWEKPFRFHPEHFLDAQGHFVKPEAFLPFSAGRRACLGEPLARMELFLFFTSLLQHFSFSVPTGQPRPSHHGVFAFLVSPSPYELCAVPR
Method in brief: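 Luminescent P450-Glo read-out of CYP2D6 turnover of a luciferin substrate after NADPH-driven reaction of 30-45 min at room temperature. Compounds were first preincubated 15 min with enzyme at titrated concentrations; quinidine was the intraplate control.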

[7] = KB-3-1 P-gp reporter qHTS against the NCATS DSHEA and TCM libraries (AID 1919975); note: 0% is about no effect
Method in brief: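 CellTiter-Glo luminescence viability readout; KB-3-1 parental cells, 500/well, attached ~4 h, then compound for ~72 h, 37C, 5% CO2. Bortezomib intraplate control.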

[8] = target: Cytochrome P450 1A2 (Homo sapiens) (UniProt P05177); assay: qHTS for inhibitors of CYPIA2 against the NCATS DSHEA and TCM libraries (AID 1919976);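 note: light from luciferin formed by CYP1A2 from a pro-luciferin substrate; % is set by controls: 0 for no effect and ±100 for the full control effect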
Cytochrome P450 1A2 (Homo sapiens), sequence (P05177 whole entry, looked up): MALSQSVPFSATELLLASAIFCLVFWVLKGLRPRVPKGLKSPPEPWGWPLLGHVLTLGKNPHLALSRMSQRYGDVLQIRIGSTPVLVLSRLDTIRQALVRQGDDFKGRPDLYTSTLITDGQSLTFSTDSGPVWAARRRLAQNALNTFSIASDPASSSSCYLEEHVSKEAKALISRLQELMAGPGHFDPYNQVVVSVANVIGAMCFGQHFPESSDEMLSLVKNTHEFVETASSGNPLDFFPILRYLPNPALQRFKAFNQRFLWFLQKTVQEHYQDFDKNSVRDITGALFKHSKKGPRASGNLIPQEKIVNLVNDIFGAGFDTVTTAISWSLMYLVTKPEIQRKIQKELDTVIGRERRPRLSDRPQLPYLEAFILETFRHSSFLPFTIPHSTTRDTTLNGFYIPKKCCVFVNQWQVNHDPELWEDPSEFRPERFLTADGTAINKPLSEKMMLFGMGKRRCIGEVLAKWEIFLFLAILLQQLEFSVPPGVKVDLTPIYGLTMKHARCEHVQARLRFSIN
Method in brief: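 Human CYP1A2 with pro-luciferin substrate (typically 100 mM KPO4), 15 min preincubation with compound, then 1x NADPH regeneration for 30-45 min at room temperature in the dark. Luciferin quantified by luciferase luminescence; furafylline intraplate control.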

[9] = qHTS Counterscreen for compound interference against the NCATS DSHEA and TCM libraries (AID 1919978); settings: firefly luciferase detection reagent interference, luminescence;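 note: compounds preincubated with 1 µM D-luciferin or buffer before detection reagent; % of control where 0% means no effect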
Method in brief: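 Luminescence counterscreen for detection-kit interference: compounds at 19.5 nM–39.8 uM final, 15 min RT with 1 uM D-luciferin or buffer only; detection reagent added, 30 min RT, then read.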

[10] = Dual reporter qHTS for agonist of Pregnane X Receptor (hPXR) against the NCATS DSHEA and TCM libraries: Fluorescence readout (AID 1920058); note: 0% is about no effect
Method in brief: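 hPXR-Luc HepG2 cells, 2000/well in charcoal-stripped serum, attached 5 h, dosed for ~24 h at 37 °C. Fluorescence read is CellTiter-Fluor viability (Ex/Em 405/540 nm); rifampicin positive, tetraoctyl ammonium bromide (92 µM) cytotoxicity controls.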

[11] = target: Nuclear receptor subfamily 1 group I member 2 (Homo sapiens) (UniProt O75469); assay: Dual reporter qHTS for antagonist of Pregnane X Receptor (hPXR) against the NCATS DSHEA and TCM libraries: Luminescence Readout (AID 1920060);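 note: HepG2 cells carrying hPXR luciferase reporter stimulated with rifampicin at 2 µM; 0% is about no effect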
Nuclear receptor subfamily 1 group I member 2 (Homo sapiens), sequence (O75469 whole entry, looked up): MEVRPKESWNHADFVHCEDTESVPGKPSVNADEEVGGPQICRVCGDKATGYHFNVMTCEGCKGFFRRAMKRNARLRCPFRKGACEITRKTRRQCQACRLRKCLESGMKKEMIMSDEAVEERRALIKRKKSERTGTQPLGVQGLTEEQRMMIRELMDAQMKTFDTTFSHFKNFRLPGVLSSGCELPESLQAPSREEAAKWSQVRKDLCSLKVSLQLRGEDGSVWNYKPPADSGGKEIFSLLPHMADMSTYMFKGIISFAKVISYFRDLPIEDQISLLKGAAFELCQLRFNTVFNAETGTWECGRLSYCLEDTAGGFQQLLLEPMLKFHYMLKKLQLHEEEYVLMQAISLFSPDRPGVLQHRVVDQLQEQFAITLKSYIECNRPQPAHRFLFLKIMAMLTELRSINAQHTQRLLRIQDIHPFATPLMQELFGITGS
Method in brief: (§3)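 hPXR-Luc HepG2 cells exposed 24 h at 37 C to compounds with 2 uM rifampicin in antagonist mode; luciferase luminescence measured by ONE-Glo, with CellTiter-Fluor viability read beforehand.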

[12] = target: Cytochrome P450 2C19 (Homo sapiens) (UniProt P33261); assay: qHTS for inhibitors of CYP2C19 against the NCATS DSHEA and TCM libraries (AID 1919974);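 note: luminescence from luciferin released by CYP2C19 oxidation of a pro-luciferin substrate; % is set by controls: 0 for no effect and ±100 for the full control effect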
Cytochrome P450 2C19 (Homo sapiens), sequence (P33261 whole entry, looked up): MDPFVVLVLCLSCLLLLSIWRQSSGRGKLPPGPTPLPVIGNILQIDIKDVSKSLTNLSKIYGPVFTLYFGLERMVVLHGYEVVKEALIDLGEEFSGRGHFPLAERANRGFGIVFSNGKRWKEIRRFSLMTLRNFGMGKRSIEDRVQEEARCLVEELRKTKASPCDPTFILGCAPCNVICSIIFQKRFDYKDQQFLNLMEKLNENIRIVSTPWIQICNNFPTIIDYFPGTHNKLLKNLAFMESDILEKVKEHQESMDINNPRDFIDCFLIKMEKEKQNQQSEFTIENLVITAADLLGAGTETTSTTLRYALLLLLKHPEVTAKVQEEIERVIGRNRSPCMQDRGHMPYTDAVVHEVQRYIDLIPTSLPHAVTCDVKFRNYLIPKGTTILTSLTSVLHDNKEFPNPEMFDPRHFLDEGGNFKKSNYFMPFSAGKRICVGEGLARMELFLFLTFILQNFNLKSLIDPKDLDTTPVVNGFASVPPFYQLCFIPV
Method in brief: as §2

[13] = Dual reporter qHTS for antagonist of Pregnane X Receptor (hPXR) against the NCATS DSHEA and TCM libraries: Fluorescence Readout (AID 1920061); note: 0% is about no effect
Method in brief: as §3

[14] = target: Lysosomal acid glucosylceramidase (Homo sapiens) (UniProt P04062); assay: Glucocerebrosidase-p2 (AID 348; in the data active = potency below about 10 µM; note: potency is the fitted concentration of half-maximal effect); settings: purified GBA, blue fluorogenic substrate, 40 min
Lysosomal acid glucosylceramidase (Homo sapiens), sequence (P04062 whole entry, looked up): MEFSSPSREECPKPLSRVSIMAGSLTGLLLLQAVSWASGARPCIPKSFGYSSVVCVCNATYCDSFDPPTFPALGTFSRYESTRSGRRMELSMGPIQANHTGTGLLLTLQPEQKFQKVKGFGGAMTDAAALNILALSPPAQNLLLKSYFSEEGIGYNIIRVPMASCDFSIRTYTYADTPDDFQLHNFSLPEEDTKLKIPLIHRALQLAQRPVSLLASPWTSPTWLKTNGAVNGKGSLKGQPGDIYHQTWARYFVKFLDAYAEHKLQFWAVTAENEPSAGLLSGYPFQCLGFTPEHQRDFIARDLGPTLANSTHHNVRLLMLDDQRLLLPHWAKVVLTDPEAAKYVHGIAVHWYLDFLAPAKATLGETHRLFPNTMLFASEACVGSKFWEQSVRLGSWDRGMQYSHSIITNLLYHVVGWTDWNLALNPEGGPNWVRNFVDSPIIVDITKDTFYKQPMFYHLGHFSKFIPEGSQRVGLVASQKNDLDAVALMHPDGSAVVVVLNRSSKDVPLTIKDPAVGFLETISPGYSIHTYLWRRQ
Method in brief: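 Compounds titrated from 0.6 nM upwards against 0.2 nM enzyme in pH 5.9 citric acid/KH2PO4, taurocholate, tween-20; blue fluorogenic substrate 80 uM, 40 min room temperature, stopped and read Ex 365/Em 440 for AC50.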

[15] = AP1 Signaling Pathway (AID 357; active = well fitted curve in either direction with a large enough effect, not every such curve was filed as active;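 note: ME-180 reporter cells stimulated with EGF at its EC50 level; % is set by controls: 0 for no effect and ±100 for the full control effect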); settings: ME-180 (cervical carcinoma) AP-1-bla reporter, EGF-induced, beta-lactamase ratio, 5 h; at 7.69 µM (top of the series) unless noted
Method in brief: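 Cells are seeded overnight, exposed to compound titrations and an EC50 level of EGF for 5 hours at 37 °C, then loaded with CCF4 dye for 2.5 hours. Beta-lactamase activity under the AP-1 element is read as a blue/green ratio.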

[16] = NFAT Signaling Pathway (AID 444; active = well fitted curve in either direction with a large enough effect, not every such curve was filed as active); settings: Jurkat NFAT-bla M1, carbachol, beta-lactamase ratio, 5 h; at 7.69 µM (top of the series) unless noted
Method in brief: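 Jurkat cells carrying an NFAT-driven β-lactamase reporter and co-transfected muscarinic M1 receptor were treated with compound plus carbachol (1 uM final, an EC50 level) for 5 h at 37 °C. CCF4 loading followed for 1 h at RT; 460/530 nm ratio gave %activity.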

[17] = target: Glucocorticoid receptor (Homo sapiens) (UniProt P04150); assay: GR-GFP Redistribution (AID 450;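 active = compounds whose dose series gives a full or clear partial fitted curve of increased nuclear translocation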; note: potency is the fitted concentration of half-maximal effect); settings: U2OS GR-GFP nuclear translocation, laser cytometry, 2 h
Glucocorticoid receptor (Homo sapiens), sequence (P04150 whole entry, looked up): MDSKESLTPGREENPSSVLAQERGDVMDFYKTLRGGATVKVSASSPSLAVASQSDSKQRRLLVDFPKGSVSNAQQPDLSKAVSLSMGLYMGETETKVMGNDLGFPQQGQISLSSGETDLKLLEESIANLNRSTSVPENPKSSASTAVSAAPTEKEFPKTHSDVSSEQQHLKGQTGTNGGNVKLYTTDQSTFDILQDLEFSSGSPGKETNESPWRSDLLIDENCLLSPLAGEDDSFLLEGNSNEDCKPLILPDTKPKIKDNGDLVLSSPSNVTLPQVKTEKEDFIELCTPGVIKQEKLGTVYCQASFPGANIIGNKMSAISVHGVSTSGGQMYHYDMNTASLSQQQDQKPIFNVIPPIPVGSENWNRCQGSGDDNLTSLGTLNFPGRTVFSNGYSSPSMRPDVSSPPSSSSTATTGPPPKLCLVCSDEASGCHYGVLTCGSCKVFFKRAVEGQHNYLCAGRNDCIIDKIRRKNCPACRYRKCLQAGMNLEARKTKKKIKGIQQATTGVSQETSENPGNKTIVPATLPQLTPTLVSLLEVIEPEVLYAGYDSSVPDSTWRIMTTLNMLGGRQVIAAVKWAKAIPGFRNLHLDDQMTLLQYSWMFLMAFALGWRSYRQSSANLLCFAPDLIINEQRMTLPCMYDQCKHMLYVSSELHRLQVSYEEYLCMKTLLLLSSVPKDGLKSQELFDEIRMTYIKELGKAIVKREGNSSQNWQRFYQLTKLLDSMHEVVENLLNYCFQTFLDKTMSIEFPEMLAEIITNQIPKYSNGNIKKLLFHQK

[18] = target: Mitogen-activated protein kinase 10 (Mus musculus) (UniProt Q61831); assay: JNK3 AlphaScreen Assay (AID 530; active = well fitted curve in either direction with a large enough effect, not every such curve was filed as active)
Method in brief: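 Inhibitors reduce antibody binding to phosphorylated biotin-cJun, lowering AlphaScreen luminescence. Lysates from HepG2 cells pre-activated by IL-1beta plus TNF-alpha supplied JNK3; compounds were titrated.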

[19] = target: Ubiquitin carboxyl-terminal hydrolase 1 (Homo sapiens) (UniProt O94782); assay: Inhibitors of USP1/UAF1: Pilot qHTS (AID 504865);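 note: rhodamine fluorescence freed from ubiquitin-rhodamine substrate followed over time; top concentration of the series differs between compounds; % is set by controls: 0 for no effect and ±100 for the full control effect; nearly all actives have a fitted effect of over 35% in size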
Ubiquitin carboxyl-terminal hydrolase 1 (Homo sapiens), sequence (O94782 whole entry, looked up): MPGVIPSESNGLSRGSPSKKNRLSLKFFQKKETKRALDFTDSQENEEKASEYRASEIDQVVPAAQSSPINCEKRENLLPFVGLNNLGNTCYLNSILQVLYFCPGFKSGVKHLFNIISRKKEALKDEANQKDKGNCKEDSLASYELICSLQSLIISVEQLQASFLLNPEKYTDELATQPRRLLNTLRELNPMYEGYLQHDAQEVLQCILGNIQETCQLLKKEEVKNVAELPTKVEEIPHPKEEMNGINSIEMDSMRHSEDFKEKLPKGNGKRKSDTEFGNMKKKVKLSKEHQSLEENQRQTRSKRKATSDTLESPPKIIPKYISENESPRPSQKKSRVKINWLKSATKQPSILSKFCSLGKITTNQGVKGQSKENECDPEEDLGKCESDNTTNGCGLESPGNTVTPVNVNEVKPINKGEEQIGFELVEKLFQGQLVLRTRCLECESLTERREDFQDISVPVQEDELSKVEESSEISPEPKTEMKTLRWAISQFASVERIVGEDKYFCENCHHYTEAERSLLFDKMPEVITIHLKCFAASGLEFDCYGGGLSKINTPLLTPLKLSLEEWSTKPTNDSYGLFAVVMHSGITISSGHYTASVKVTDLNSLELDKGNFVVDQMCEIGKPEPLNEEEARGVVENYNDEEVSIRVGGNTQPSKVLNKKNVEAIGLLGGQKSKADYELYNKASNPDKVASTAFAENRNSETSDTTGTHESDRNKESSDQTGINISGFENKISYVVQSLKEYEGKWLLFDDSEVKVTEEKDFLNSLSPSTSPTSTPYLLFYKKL
Method in brief: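 1nM USP1/UAF1 + cpd, 15 min RT; start w/ Ub-Rho 150nM final; kinetic FL 480/540 nm, 6 reads q60 s. Buffer 50mM HEPES pH 7.8, 0.5mM EDTA, 1mM TCEP, 0.01% Tween-20, 0.1 mg/ml BSA.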

O=c1cc(-c2ccc(O)cc2)oc2cc(O[C@@H]3O[C@H](CO)[C@@H](O)[C@H](O)[C@H]3O[C@@H]3OC[C@](O)(CO)[C@H]3O)cc(O)c12
inactive: outcome [1] | Potency [2] | outcome [3] | outcome [4] | Potency [5] | Potency [6] | outcome [7] | Potency [8] | max response [9] 5.67% | outcome [10] | outcome [11]

CC(C)[C@H](C)CC[C@@H](C)[C@H]1CC[C@H]2[C@@H]3CC=C4C[C@@H](O)CC[C@]4(C)[C@H]3CC[C@]12C
inactive: outcome [1] | Potency [2] | outcome [3] | outcome [4] | Potency [5] | Potency [6] | Potency [12] | outcome [7] | Potency [8] | max response [9] 2.09% | outcome [10] | outcome [11]

CC/C=C\C/C=C\C/C=C\C/C=C\CCCCC(=O)O
inactive: viability change, negative = cytotoxic [1] -11.8% [at 5 µM] | activation [2] -23.1% [at 5 µM] | activity change, negative = cytotoxic [3] -8.49% [at 3.42 µM] | activity change, negative = inhibition [4] -7.13% [at 3.42 µM] | activity change, negative = inhibition [5] 5.33% [at 4.27 µM] | activity change, negative = inhibition [6] -5.86% [at 4.27 µM] | activity change, negative = inhibition [12] 43.3% [at 4.27 µM] | activity change, negative = inhibition [7] -9.13% [at 3.26 µM] | activity change, negative = inhibition [8] 16.4% [at 4.62 µM] | max response [9] -1.09% | activation [10] -3.85% [at 5 µM] | activity change, negative = inhibition [11] -24.2% [at 5 µM] | activity change, negative = inhibition [13] -0.29% [at 5 µM]

c1ccc(Nc2nc(-c3cccnc3)nc3ccccc23)cc1
inactive: Potency [14] > 11.4 µM | activity change, negative = inhibition [15] 6.52% | activity change, negative = inhibition [16] 17% | Potency [17] > 46 µM | Potency [18] | Potency [19]

CCCCCC/C=C\CCCCCCCC(=O)O
inactive: outcome [1] | Potency [2] | outcome [3] | outcome [4] | Potency [5] | Potency [6] | Potency [12] | outcome [7] | max response [9] 0.217% | outcome [10] | outcome [11]

CC12CC3(O)OC(O1)C1(COC(=O)c4ccc(O)cc4)C3CC21OC1OC(CO)C(O)C(O)C1O (stereo unspecified)
inactive: outcome [1] | Potency [2] | outcome [3] | outcome [4] | Potency [5] | Potency [6] | Potency [12] | outcome [7] | Potency [8] | max response [9] 4.47% | outcome [10] | outcome [11]

CCCCCCCCCCCCCC(=O)OCC(O)CO (stereo unspecified)
inactive: outcome [1] | Potency [2] | outcome [3] | outcome [4] | Potency [5] | Potency [6] | outcome [7] | max response [9] 2.98% | outcome [10] | outcome [11] | outcome [13]

From PubChem BioAssay (NCATS)
